We go through 36 compounds from PubChem BioAssay (EPA / NIEHS).

Where “and” joins values, the source holds several entries; their conditions need not be identical. Identical values can stand only once. Some compounds were tested as several samples or in several runs, with calls that do not always agree. Calls of active or inactive are those of the source. Rule for the calls: active = hit-call score of the fitted dose curve at least 0.9, where 1 is the maximum; inactive = score below 0.9.

Chain of Heat shock factor protein 1 (Homo sapiens) (Q00613 whole entry, looked up): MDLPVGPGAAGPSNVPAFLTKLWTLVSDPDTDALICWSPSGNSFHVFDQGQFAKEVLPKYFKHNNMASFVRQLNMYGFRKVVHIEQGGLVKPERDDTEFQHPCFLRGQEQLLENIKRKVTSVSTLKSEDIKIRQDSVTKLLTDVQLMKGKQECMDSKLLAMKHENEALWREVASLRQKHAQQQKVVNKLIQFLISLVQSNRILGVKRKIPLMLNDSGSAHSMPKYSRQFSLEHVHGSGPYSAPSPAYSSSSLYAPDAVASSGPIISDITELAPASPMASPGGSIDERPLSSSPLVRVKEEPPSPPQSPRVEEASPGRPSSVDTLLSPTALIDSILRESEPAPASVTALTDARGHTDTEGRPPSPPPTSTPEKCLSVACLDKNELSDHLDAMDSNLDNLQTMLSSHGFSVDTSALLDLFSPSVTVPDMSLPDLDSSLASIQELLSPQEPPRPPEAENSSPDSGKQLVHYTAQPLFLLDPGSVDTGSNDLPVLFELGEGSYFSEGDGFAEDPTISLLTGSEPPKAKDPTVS

The test addresses Heat shock factor protein 1 (Homo sapiens) (UniProt Q00613). The test is described as follows: ATG_HSE_CIS: Attagene CIS-FACTORIAL HepG2 Assay for human Heat Shock Transcription Factor 1 (HSE) (AID 2282953). The following applies: HepG2 HSE cis-reporter, Attagene RNA transcription; actives raise or lower the signal. The protocol: ATG_CIS is a cell-based, multiplexed-readout assay that uses HepG2, a human liver cell line, with measurements taken at 24 hours after chemical dosing in a 24-well plate.ATG_HSE_CIS is one of 52 assay component(s) measured or calculated from the ATG_CIS assay. It is designed to make measurements of mRNA induction, a form of inducible reporter, as detected with fluorescence intensity signals by Reverse transcription polymerase chain reaction (RT-PCR) and Capillary electrophoresis technology.Data from the assay component ATG_HSE_CIS was analyzed into 1 assay endpoint. This assay endpoint, ATG_HSE_CIS, was analyzed with bidirectional fitting relative to DMSO as the negative control and baseline of activity. Using a type of inducible reporter, measures of mRNA for gain or loss-of-signal activity can be used to understand the reporter gene at the transcription factor-level as they relate to the gene HSF1. Furthermore, this assay endpoint can be referred to as a primary readout, because this assay has produced multiple assay endpoints where this one serves a reporter gene function. To generalize the intended target to other relatable targets, this assay endpoint is annotated to the dna binding intended target family, where the subfamily is heat shock protein.
Human liver HepG2 cells are transiently transfected with multiple reporter transcription units (MRTUs) in 6-well plates using FuGene 6 reagent (Roche; 3 ml FuGene/1 mg DNA). The MRTU constructs are regulated by a cis-regulating element (promoter). […] A major difference between the CIS and TRANS system is that in CIS activities of endogenous TFs are measured, whereas the TRANS assay evaluates changes in activities of exogenous, chimeric NR-Gal4 proteins. […] At the end of 24 hour incubation, total RNA was isolated using TriZol reagent (Invitrogen). The isolated RNA is then reverse-transcribed using oligo(dT) primer and Mo-MLV reverse transcriptase (Invitrogen) with DNAse I (Ambion) treatment for 30 min. The one-tenth of the produced cDNA was amplified by PCR using Taq DNA polymerase (Invitrogen) and two reporter sequence-specific primers. The PCR products were fluorescently labeled by primer extension with 6-arboxyfluorescein (6-FAM) 5'-labeled reporter sequence-specific primer (2 min at 95 C, 20 s at 68 C and 10 min at 72 C) and these products were digested with 5U of HpaI (New England Biolabs) for 2h at 37 C. The fragments were purified using Qiaquick PCR columns (Qiagen), analyzed on an ABI 3130xL genetic analyzer (Applied Biosystems) with peak positions identified by using a set of X-rhodamine (ROX)-labeled MapMarker1000 molecular weight standards (BioVentures). The raw capillary electrophoresis data was processed using Attagraph software (Attagene).
Take `COc1nc(NC(C)C)nc(NC(C)C)n1`: the call was inactive.

As for `CS/C(C)=N/OC(=O)N(C)SN(C)C(=O)O/N=C(\C)SC`, the compound was classed as inactive.

On to `COc1ccc(C(c2ccc(OC)cc2)C(Cl)(Cl)Cl)cc1`, for which the call was inactive.

Regarding `COc1cnc(OC)n2nc(NS(=O)(=O)c3c(OCC(F)F)cccc3C(F)(F)F)nc12`, the outcome was inactive.

`O=C(O)COc1nc(Cl)c(Cl)cc1Cl`: the outcome was inactive.

For the compound `CO/C=C(/C(=O)OC)c1ccccc1Oc1cc(Oc2ccccc2C#N)ncn1`, the compound was classed as inactive; the AC50 was 168 µM (active) and 155 µM (active) and 170 µM (active).

For `CCCCNC(=O)n1c(NC(=O)OC)nc2ccccc21`, the outcome was inactive.

As for `CCCN(CCC)c1c([N+](=O)[O-])cc(S(N)(=O)=O)cc1[N+](=O)[O-]`, the outcome was inactive.

As for `CCON=C(CC)C1=C(O)CC(c2c(C)cc(C)cc2C)CC1=O` (stereo not given), the result was inactive.

For the compound `COC(=O)C=C(C)OP(=O)(OC)OC`, the compound was classed as inactive.

With `O=C(O)c1nc(Cl)ccc1Cl`, the outcome was inactive.

Regarding `O=C(Nc1ccccc1)Nc1ccnc(Cl)c1`, the result was inactive.

Regarding `Fc1ccc(Oc2ccnc3cc(Cl)cc(Cl)c23)cc1`, the call was inactive.

Take `CN(C)C(=S)SSC(=S)N(C)C`: the compound was called inactive.

Regarding `CC(Oc1ccc(Cl)cc1Cl)C(=O)O` (stereo not given), the outcome was inactive.

As for `CCCCOC(=O)c1ccccc1C(=O)OCCCC`, the compound was classed as inactive.

Regarding `Cc1ccc(-c2c(Cl)nc(C#N)n2S(=O)(=O)N(C)C)cc1`, the compound was called inactive.

With `C#CCOS(=O)OC1CCCCC1Oc1ccc(C(C)(C)C)cc1` (stereo not given), the call was inactive.

In the case of `COP(=S)(OC)Oc1nc(Cl)c(Cl)cc1Cl`, the outcome was inactive.

Turning to `CNC(=S)S`, the AC50 is 83 µM (active) and the call was inactive.

As for `COP(N)(=O)SC` (stereo not given), the result was inactive.

For the compound `CCCCNC(=O)OCC#CI`, the AC50 was 25.6 µM (active) and the call was inactive.

Consider `CCOP(=S)(OCC)SCn1c(=O)oc2cc(Cl)ccc21`, for which the AC50 was 78.7 µM (active).

For `CCNc1nc(Cl)nc(NCC)n1`, the result was inactive.

In the case of `Cc1cc(Cl)ccc1OCC(=O)O`, the outcome was inactive.

For `CC(C)Oc1cc(-n2nc(C(C)(C)C)oc2=O)c(Cl)cc1Cl`, the AC50 is 50 µM (active).

`COC(=O)C(C)Oc1ccc(Oc2ccc(Cl)cc2Cl)cc1` (stereo not given): the result was inactive.

For `CCOC(=O)C(Cl)Cc1cc(-n2nc(C)n(C(F)F)c2=O)c(F)cc1Cl` (stereo not given), the call was inactive.

For `Oc1ccccc1-c1ccccc1`, the AC50 is 189 µM (active) and the outcome was inactive.

Consider `N#CC(CCc1ccc(Cl)cc1)(Cn1cncn1)c1ccccc1` (stereo not given), for which the outcome was inactive.

Take `CCOc1cc(Oc2ccc(C(F)(F)F)cc2Cl)ccc1[N+](=O)[O-]`: the compound was classed as inactive.

On to `Cc1c(F)c(F)c(COC(=O)C2C(/C=C(\Cl)C(F)(F)F)C2(C)C)c(F)c1F` (stereo not given), for which the call was inactive.

As for `CC1=C(C(=O)Nc2ccccc2)SCCO1`, the call was inactive.

Turning to `CCc1nn(C)c(C(=O)NCc2ccc(C(C)(C)C)cc2)c1Cl`, the outcome was inactive.

On to `CC1COC(Cn2cncn2)(c2ccc(Oc3ccc(Cl)cc3)cc2Cl)O1` (stereo not given), for which the compound was classed as inactive.

For the compound `N#Cc1cc(Br)c(O)c(Br)c1`, the compound was classed as inactive.
